TcdB GH inh = TcdB glycohydrolase inhibitors, primary screen, biochemical, single point, plate reader | Toxin B (Clostridioides difficile), P18177 | TcdB glycohydrolase enzymatic assay | inhibition, % at 9.99 µM | actives 0.24% (n = 350,000) | AID 652162, 2013; in the data active means inhibition above about 10%
Bead autofluor = compound fluorescence in toxin protease inhibitor counterscreen | AID 624483 | fluorescence intensity (concentration not given with the values) | actives 3.1% (n = 360,000) | compound autofluorescence counterscreen, microsphere flow cytometry; stronger effect = higher value; in the data active means fluorescence intensity above about 16000; inconclusive means no clear call, values can overlap the other calls
BoNT-A LC inh2 = BoNT/A light chain protease inhibitors, primary screen, biochemical, flow cytometry, MLPCN library. Botulinum neurotoxin type A light chain protease (Clostridium botulinum A str. ATCC 3502). multiplex microsphere protease substrate cleavage. inhibition, % at 10 µM. actives 0.17% (n = 360,000). AID 588499, 2011; further: plate controls were buffer without enzyme for full effect and enzyme alone for no effect
Anthrax LF prot = Bacillus anthracis LF protease inhibitors, primary screen, biochemical, multiplex microsphere, MLPCN library. Lethal factor (Bacillus anthracis), P15917. multiplex microsphere protease cleavage assay. inhibition, % at 10 µM. actives 0.12% (n = 360,000). AID 588501, 2011; further: plate controls were buffer without enzyme for full effect and enzyme alone for no effect
BoNT-F LC inh = BoNT/F light chain protease inhibitors, primary screen, biochemical, flow cytometry, MLPCN library; Botulinum neurotoxin type F light chain protease (Clostridium botulinum); Multiplex microsphere protease cleavage assay; inhibition, % at 10 µM; actives 0.22% (n = 360,000); AID 588497, 2011; in the data active means inhibition above about 35%, passing the limit was not always enough; inconclusive means no clear call, values can overlap the other calls; further: plate controls were buffer without enzyme for full effect and enzyme alone for no effect
Active calls of the source: *; ? = inconclusive; . = no result shown. Shown is part of a subset that was picked to be rich in hits. Unless noted, no stated cut-off is given here; in the data, active means inhibition above about 30%; inconclusive means no clear call, values can overlap the other calls; inactive means below that.

SMILES | TcdB GH inh | Bead autofluor | BoNT-A LC inh2 | Anthrax LF prot | BoNT-F LC inh
O=C(O)CCCC(=O)Nc1nc2n(n1)C(c1ccc(F)cc1)CC(c1ccc(Cl)cc1)N2 (stereo unspecified) | . | 21330* | 4 | 1 | 7
CC(C)NC(=O)N1CC[C@@H]2[C@H]1c1cc(-c3ccccc3)ccc1N(C)[C@H]2CO | 15* | . | . | . | .
Cc1nn(CC(=O)Nc2ccc(C(=O)N(C)C)cc2)c(=O)c2ccccc12 | . | 19106* | 3 | 0 | 5
C[C@@H]1CN([C@H](C)CO)C(=O)c2c(c3ccccc3n2C)-c2ccccc2CO[C@H]1CN(C)Cc1ccncc1 | 1 | . | . | . | .
COc1ccccc1NC(=O)N(Cc1ccccc1)C1=NCC(C)S1 (stereo unspecified) | . | 22072* | 0 | -2 | 0
COC(=O)c1ccccc1NC(=O)Nc1cc(C)ccn1 | 1 | 2026 | 0 | -1 | 0
COc1ccccc1NC(=O)c1nnn(Cc2ccccc2)c1NC(=O)C(F)(F)F | . | 8810 | 2 | -6 | 6
COc1cc(C(=O)Nc2cc(C)ccc2C)ccc1OCc1c(C)noc1C | 0 | 3052 | 0 | 2 | 0
O=c1c(CN2CCN(Cc3ccccc3)CC2)coc2ccc(Cl)cc12 | . | 19830* | 9 | -11 | 8
COc1ccc(S(=O)(=O)Nc2cccc(NC(C)=O)c2)cc1 | 1 | 17504* | -7 | -4 | -9
Cc1ccccc1CC(=O)N(CCN(C)C)CC1CCCN(Cc2ccccc2F)C1 (stereo unspecified) | -1 | 4146 | -1 | -5 | 25
COc1ccc(S(=O)(=O)N(C)CC(=O)Nc2cccc(C(C)=O)c2)cc1 | -1 | 5628 | -1 | -8 | -4
Cc1noc(C)c1CN(C(=S)NC1CC2CCC1C2)c1ccccc1 (stereo unspecified) | -1 | 4701 | 4 | -6 | 42*
COc1cccc(-c2nnc3sc(-c4ccccc4)nn23)c1 | . | 20646* | ? | 1 | -2
Cc1noc(C)c1S(=O)(=O)N(C)C[C@@H]1OCCCC[C@H](C)Oc2ccc(NC(=O)C3CCCCC3)cc2C(=O)N([C@@H](C)CO)C[C@H]1C | 0 | . | . | . | .
COCC#Cc1ccc2c(c1)O[C@H](CN(C)CC1CCOCC1)[C@H](C)CN([C@H](C)CO)S2(=O)=O | 0 | . | . | . | .
COc1ccccc1NC(=O)N(C)C[C@@H]1OCc2ccccc2-c2ccccc2C(=O)N([C@H](C)CO)C[C@@H]1C | 0 | . | . | . | .
Cc1cc(C)nc(Sc2ncnc3c2oc2ccccc23)n1 | . | 21474* | 2 | 0 | 3
C[C@@H]1CN([C@@H](C)CO)C(=O)Cc2cc(NS(=O)(=O)c3cccs3)ccc2O[C@@H]1CN(C)C(=O)NC1CCCCC1 | 1 | . | . | . | .
O=C(c1cccc(F)c1)N1C[C@@H]2[C@H](c3ccccc31)[C@H](CO)N2C(=O)c1ccc(F)cc1 | 1 | . | . | . | .
COc1ccc(NC(=O)Nc2ccc3c(c2)C(=O)N([C@@H](C)CO)C[C@H](C)[C@H](CN(C)C(=O)NC(C)C)O3)cc1 | -1 | . | . | . | .
Cc1nn(CC(N)=O)c(=O)c2ccccc12 | . | 2840 | 0 | -4 | -5
CCc1cccc(NC(=O)Cn2cccc2)c1 | . | 23986* | -1 | -4 | -2
CN(C)Cc1nc2ccccc2c(=O)n1CC#N | 4 | 3186 | -1 | -1 | -4
O=C(CCN1CCCCC1)NCC[C@H]1CC[C@H](NC(=O)C2CC2)[C@@H](CO)O1 | 1 | . | . | . | .
SMILES | TcdB GH inh | Bead autofluor | BoNT-A LC inh2 | Anthrax LF prot | BoNT-F LC inh
CC(C)(C)[C@@H]1C=C(C(=O)NCc2nc3ccccc3[nH]2)O[C@H](OCc2ccc(CO)cc2)C1 | 0 | . | . | . | .
CN1CCN(S(=O)(=O)c2ccc(NC(=O)c3cccs3)cc2)CC1 | . | 3269 | 0 | 4 | 6
C=CCn1c(SCC(=O)Nc2cc(C)nn2-c2ccccc2)nnc1C1CCCCC1 | . | 23513* | ? | -3 | -5
COc1ccc(/C(N)=N/OC(=O)Cc2ccccc2OC)cc1 | . | 21398* | -2 | -4 | -5
CCCCn1c(CN2CCN(c3cccc(Cl)c3)CC2)nc2c1c(=O)n(C)c(=O)n2C | . | 19625* | 6 | -12 | 7
N#C/C(C(=O)N1CCOCC1)=C1\Nc2ccccc2S1 | . | 20837* | 0 | -1 | 1
Nc1cc(N2CCCCC2)c([N+](=O)[O-])cc1Cl | -2 | 10319 | 1 | 0 | -4
CCCCN(C(=O)Nc1ccc(Cl)cc1)C1CCN(C(C)=O)CC1 | . | 17864* | 5 | 1 | 7
Cc1cccc(OCc2nnc(N)s2)c1 | 1 | 24413* | ? | -4 | -3
Cc1nc(NC(C)C(=O)O)c2nc(C)oc2n1 (stereo unspecified) | . | 21393* | 2 | -1 | 3
CCOC(=O)Oc1ccc2c(=O)c(Oc3cc(C)cc(C)c3)coc2c1 | . | 22166* | ? | -1 | 2
CCCC#Cc1ccc([C@H]2[C@@H](CO)N[C@@H]2CN(C(C)=O)C2CCCC2)cc1 | 0 | . | . | . | .
O=C(COC(=O)CNC(=O)C1CCCCC1)Nc1ccc(Cl)cn1 | . | 21353* | -5 | 0 | -5
CCN(CC)CCCOc1nc(C)nc2c1oc1ccccc12 | . | 23099* | 0 | 2 | -1
Cn1cnc2nc3n(c2c1=O)CCC3 | . | 16811* | 0 | -2 | 2
CO[C@@H]1CN(C)C(=O)c2cc(NC(=O)c3ccccc3)ccc2OC[C@H](C)NC[C@H]1C | 1 | . | . | . | .
N#Cc1ccsc1NC(=O)CSc1ncn[nH]1 | . | 22762* | 3 | 0 | 1
O=S(=O)(c1cc(Cl)ccc1Br)N1CCCCC1 | . | 21533* | 4 | -6 | 4
COc1ccc2c3c([nH]c2c1)[C@H](CO)N(Cc1nccs1)CC31CN(Cc2nccs2)C1 | 1 | . | . | . | .
O=C(C[C@H]1CC[C@H](NC(=O)c2ccncc2)[C@@H](CO)O1)NCC1CCCCC1 | 2 | . | . | . | .
COCCCNC(=O)c1c(N)n(-c2ccc3c(c2)OCO3)c2nc3ccccc3nc12 | . | 4028 | 11 | 8 | -5
CCN(CC)S(=O)(=O)c1ccc(C(=O)NCc2n[nH]c(=S)n2Cc2ccccc2)cc1 | 1 | 21413* | 2 | 0 | 2
O=c1c2ccccc2oc2ccc(NCCCN3CCOCC3)cc12 | 13* | 3809 | 0 | -2 | 1
Cc1cc(C)c(Nc2n[nH]c(=S)s2)cc1C | 1 | 3529 | 0 | -3 | -1
C[C@@H]1CN([C@@H](C)CO)C(=O)c2cc(NS(=O)(=O)c3ccc(Cl)cc3)ccc2O[C@@H](C)CCCCO[C@@H]1CN(C)C(=O)Nc1ccc2c(c1)OCO2 | -7 | . | . | . | .
O=C(NCCNC(=O)c1ccccc1)c1ccccc1 | -2 | 4755 | 1 | 1 | 3
Cc1noc(C)c1NC(=O)N(C)C[C@H]1OCCCC[C@@H](C)Oc2ccc(NC(=O)Cc3ccccc3)cc2C(=O)N([C@@H](C)CO)C[C@H]1C | 0 | . | . | . | .

Screens (PubChem)
